Calls of active or inactive are those of the source.
Tests used:
[1] = anti-His antibody binders, primary screen, artefact control for SMM control protein annotation, biochemical, small-molecule microarray, 635 nm fluorescence (AID 1128); conditions: anti-His Alexa647 antibody binding, higher = more signal;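 further: score merges feature fluorescence with signal-to-noise for each printed compound spot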
[2] = test system: Human papillomavirus type 1a E7 protein (residues 1-88); experiment: HPV1a E7 small-molecule binders, primary screen, biochemical, small-molecule microarray, residues 1-88, 635 nm (AID 1129); conditions: small-molecule microarray binding, fluorescence 635 nm; higher = more signal
[3] = biological target: Focal adhesion kinase 1 (Homo sapiens) (UniProt Q05397); experiment: small-molecule microarray binders of FAK, primary screen, biochemical, 635/667 nm fluorescence, BSA, DTT (AID 1130); conditions: PTK2 binding, 635 nm fluorescence, higher = more signal;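 further: composite of spot emission at 667 nm and signal to noise over triplicate slides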
Chain of Focal adhesion kinase 1 (Homo sapiens) (Q05397 whole entry, looked up): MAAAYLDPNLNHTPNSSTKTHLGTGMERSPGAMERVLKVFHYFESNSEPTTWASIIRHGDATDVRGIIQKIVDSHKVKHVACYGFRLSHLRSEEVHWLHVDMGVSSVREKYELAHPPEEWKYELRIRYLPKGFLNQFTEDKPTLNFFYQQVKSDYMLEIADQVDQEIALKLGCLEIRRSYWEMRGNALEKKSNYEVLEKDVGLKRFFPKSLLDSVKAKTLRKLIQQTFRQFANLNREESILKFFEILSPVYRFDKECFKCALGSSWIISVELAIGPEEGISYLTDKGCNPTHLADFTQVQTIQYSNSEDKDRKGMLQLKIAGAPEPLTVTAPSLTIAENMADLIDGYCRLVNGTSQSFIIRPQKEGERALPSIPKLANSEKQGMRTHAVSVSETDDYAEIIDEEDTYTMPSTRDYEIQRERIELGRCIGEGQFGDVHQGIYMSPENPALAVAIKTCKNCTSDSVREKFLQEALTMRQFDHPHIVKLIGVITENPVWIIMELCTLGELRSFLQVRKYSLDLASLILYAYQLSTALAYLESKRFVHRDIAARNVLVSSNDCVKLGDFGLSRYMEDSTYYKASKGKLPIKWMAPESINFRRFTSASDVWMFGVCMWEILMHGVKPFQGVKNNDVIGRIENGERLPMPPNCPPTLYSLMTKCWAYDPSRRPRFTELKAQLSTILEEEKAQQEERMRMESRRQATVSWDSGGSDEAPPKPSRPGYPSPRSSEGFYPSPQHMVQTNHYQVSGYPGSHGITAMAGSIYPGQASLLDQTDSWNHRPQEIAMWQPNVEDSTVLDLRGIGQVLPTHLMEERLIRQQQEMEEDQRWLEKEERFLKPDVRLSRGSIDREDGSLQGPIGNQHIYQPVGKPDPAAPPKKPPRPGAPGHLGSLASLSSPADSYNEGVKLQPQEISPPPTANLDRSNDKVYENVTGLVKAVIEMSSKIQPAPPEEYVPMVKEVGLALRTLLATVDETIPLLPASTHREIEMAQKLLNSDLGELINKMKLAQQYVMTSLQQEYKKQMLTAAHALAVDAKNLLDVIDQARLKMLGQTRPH

[4] = test system: Fibrinogen (Alexa647-labelled); experiment: fibrinogen binders on compound microarrays, profiling panel, artefact control for SMM control-protein annotation, biochemical, small-molecule microarray, 635/667 nm fluorescence (AID 1131); conditions: fibrinogen-A647 binding fluorescence, higher = more signal;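 further: z-score merges 667 nm fluorescence with per-spot signal-to-noise over triplicate slides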
[5] = biological target: Follistatin (Homo sapiens) (UniProt P19883); experiment: follistatin binders on small-molecule microarrays, primary screen, biochemical, small-molecule microarray, 635/667 nm fluorescence (AID 1132); conditions: FST binding, 635 nm fluorescence, higher = more signal
Chain of Follistatin (Homo sapiens) (P19883 whole entry, looked up): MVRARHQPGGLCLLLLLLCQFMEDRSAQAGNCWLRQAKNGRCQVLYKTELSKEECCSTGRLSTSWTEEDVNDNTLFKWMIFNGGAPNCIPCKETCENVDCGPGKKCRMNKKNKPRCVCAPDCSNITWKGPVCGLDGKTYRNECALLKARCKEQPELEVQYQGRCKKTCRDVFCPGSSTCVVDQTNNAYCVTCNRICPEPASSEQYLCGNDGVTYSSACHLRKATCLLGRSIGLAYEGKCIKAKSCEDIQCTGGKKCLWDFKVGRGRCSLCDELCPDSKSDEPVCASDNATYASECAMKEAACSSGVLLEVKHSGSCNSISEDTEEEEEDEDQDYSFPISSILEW

[6] = biological target: Fibroblast growth factor 2 (Homo sapiens) (UniProt P09038); experiment: FGF2 binders on small-molecule microarrays, primary screen, biochemical, small-molecule microarray, 635/667 nm fluorescence (AID 1133); conditions: small-molecule microarray binding, FGF2, fluorescence 635/667; higher = more signal
Chain of Fibroblast growth factor 2 (Homo sapiens) (P09038 whole entry, looked up): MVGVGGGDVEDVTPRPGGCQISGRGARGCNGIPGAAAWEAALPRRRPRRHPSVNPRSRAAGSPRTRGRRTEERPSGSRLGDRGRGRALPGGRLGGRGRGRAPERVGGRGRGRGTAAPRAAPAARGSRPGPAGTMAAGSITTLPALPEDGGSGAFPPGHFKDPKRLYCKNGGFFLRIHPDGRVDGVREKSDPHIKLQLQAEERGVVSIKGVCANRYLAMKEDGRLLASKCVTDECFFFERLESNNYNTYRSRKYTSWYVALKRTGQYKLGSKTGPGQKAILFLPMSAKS

[7] = mitochondrial membrane potential change in A549 cells, profiling panel, cell-based, JC-1 fluorescence, basal, 24 h, 100 nL (AID 1138); conditions: higher = more signal;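 further: A549 lung adenocarcinoma cells under basal conditions with no added stimulus; test concentration not given here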
Lefty1 = Lefty1 binders on small-molecule microarrays, primary screen, biochemical, small-molecule microarray, 635/667 nm fluorescence (AID 1139); conditions: small-molecule microarray binding, fluorescence 635/667; higher = more signal
[8] = test system: wheat germ agglutinin (Triticum aestivum), Alexa647-labelled; experiment: wheat germ agglutinin binders on compound microarrays, profiling panel, artefact control for SMM control-protein annotation, biochemical, small-molecule microarray, 635/667 nm fluorescence (AID 1140); conditions: WGA-A647 binding, 635 nm fluorescence, higher = more signal;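 further: score merges 667 nm feature emission with signal to noise over triplicate slides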
[9] = biological target: Luciferin 4-monooxygenase (Photinus pyralis) (UniProt P08659); experiment: firefly luciferase enzyme inhibitors, primary screen, biochemical, luminescence, purified enzyme, 2006 set (AID 1141); conditions: SteadyGlo luminescence, 30 min, higher = more signal, called active from +8 up or from −8 down;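 further: cell-free assay with purified firefly luciferase at 100 ng per well in PBS; test concentration not given here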
Chain of Luciferin 4-monooxygenase (Photinus pyralis) (P08659 whole entry, looked up): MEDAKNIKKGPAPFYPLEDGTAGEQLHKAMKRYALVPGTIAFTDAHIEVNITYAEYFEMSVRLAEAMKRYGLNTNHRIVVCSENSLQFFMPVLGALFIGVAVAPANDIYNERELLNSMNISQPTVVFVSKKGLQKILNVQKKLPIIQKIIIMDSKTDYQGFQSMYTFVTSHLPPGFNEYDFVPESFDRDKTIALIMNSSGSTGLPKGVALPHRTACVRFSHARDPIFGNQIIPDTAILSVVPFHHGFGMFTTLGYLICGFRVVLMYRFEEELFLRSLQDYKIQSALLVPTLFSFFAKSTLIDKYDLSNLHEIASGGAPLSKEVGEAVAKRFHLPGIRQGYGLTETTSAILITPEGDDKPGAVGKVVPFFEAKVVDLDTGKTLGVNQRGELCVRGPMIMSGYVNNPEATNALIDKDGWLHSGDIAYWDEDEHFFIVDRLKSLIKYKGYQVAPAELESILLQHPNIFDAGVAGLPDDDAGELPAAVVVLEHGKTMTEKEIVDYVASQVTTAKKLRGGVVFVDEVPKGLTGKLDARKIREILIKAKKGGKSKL

SMILES	composite z-score [1]	composite z-score [2]	composite z-score [3]	composite z-score [4]	composite z-score [5]	composite z-score [6]	z-score [7]	composite z-score (Lefty1)	composite z-score [8]	z-score [9]
O=C1OCCC/C=C\[C@H]2OC34C=CCN(Cn5nnc6ccccc65)C(=O)[C@H]3N(CCCCCCO)C(=O)[C@@H]4C12 (stereo not given in full)	0.919	-0.776	0.326	-2.01	-0.686	-1.58	1.05	-0.394	0.727	-0.254 (inactive)
COC(=O)C=C(CC(O)c1cccc(Cl)c1)OC (stereo not given)	1.14	1.15	0.0918	0.6	-0.431	-0.0579	-0.252	-0.492	1.04	0.699 (inactive)
COC(=O)C(CC#Cc1ccc2c(c1)[C@]1(C(=O)N2)[C@H](c2ccc(O)cc2)N2[C@H](c3ccccc3)[C@H](c3ccccc3)OC(=O)[C@H]2[C@@H]1C(=O)Nc1nc2ccccc2s1)C(=O)OC	1.8	1.22	0.833	0.96	1.1	1.22	-1.7	1.23	0.471	-1.63 (inactive)
COCCOC(=O)N1C(=O)[C@@]2(c3cc(C#CCCO)ccc31)[C@H](C(=O)Nc1nc3ccccc3s1)[C@H]1C(=O)O[C@H](c3ccccc3)[C@H](c3ccccc3)N1[C@@H]2c1ccc(OCCO)cc1	0.738	0.957	0.128	0.944	1.27	1.65	-2.4	1.26	0.482	-2.56 (inactive)
COCCOC(=O)N1C(=O)[C@@]2(c3ccccc31)[C@H](c1ccccc1OCCO)N1[C@H](c3ccccc3)[C@H](c3ccccc3)OC(=O)[C@H]1[C@@H]2C(=O)Nc1nc2ccccc2s1	1.04	1.19	0.445	0.994	1.35	1.03	-1.91	1.34	1.18	-2.37 (inactive)
CC(C)(C)OC(=O)CC[C@@]12N=C(c3ccc(OCCCO)cc3)O[C@@H]1c1ccccc1N(CCS(=O)(=O)c1ccccc1)C2=O	2.03	1.19	0.412	0.129	1.3	0.109	0.84	0.644	0.653	-7.46 (inactive)
O=C1C2C=CC(C(O)c3ccc(F)cc3)N(Nc3ccccc3F)C2C(=O)N1c1ccccc1 (stereo not given)	1.55	1.13	0.198	0.958	1	-0.514	-0.227	-0.497	1.17	1.28 (inactive)
COCC(=C=CC[C@H](O)c1ccccc1OCCO)C[C@H](O)c1cc(Cl)cc(Cl)c1O	-0.058	0.914	0.469	0.974	0.888	1.59	-0.54	0.685	0.351	-1.28 (inactive)
C=CCOC(=O)[C@H]1[C@@H]2C(=O)O[C@@H](c3ccccc3)[C@@H](c3ccccc3)N2[C@@H](c2ccc(OCCOC(=O)[C@@H]3C[C@@H]4C(=O)N[C@@H](CCCC[N+](C)(C)C)C(=O)N4[C@@H]3c3ccc(O)cc3)cc2)[C@]12C(=O)Nc1ccccc12	1.46	1.2	0.877	0.583	1.26	1.51	-0.849	1.18	0.494	-2.95 (inactive)
C=CCNC(=O)[C@H]1[C@@H]2C(=O)O[C@@H](c3ccccc3)[C@@H](c3ccccc3)N2[C@@H](c2ccc(O)cc2)[C@]12C(=O)N(C(=O)OCCOC)c1ccc(C#CCNC(N)=O)cc12	1.05	0.898	0.0197	0.0703	1.44	1.58	-0.531	0.713	1.03	-0.0822 (inactive)
COc1cc2c(cc1O)C(C1CC1)N(Cc1cc3c(cc1Br)OCO3)CC2 (stereo not given)	-1.4	-0.603	-0.629	-0.736	-0.774	-0.746	-0.721	-1.01	-0.503	-0.0849 (inactive)
CN1C(=O)C2C=CC(C(O)C3CC=CCC3)N(NC(=O)OC(C)(C)C)C2C1=O (stereo not given)	0.561	0.889	0.465	-0.0919	1.25	0.124	-0.0347	0.717	1.32	-0.71 (inactive)
N#Cc1ccc(NN2C(C(O)c3c(F)cccc3Cl)C=CC3C(=O)N(c4ccccc4)C(=O)C32)cc1 (stereo not given)	2.29	1.21	0.377	0.973	1.23	0.407	-0.36	-0.0219	0.997	-0.671 (inactive)
O=C(c1ccccc1)N1Cc2ccccc2[C@@H]2OC(c3ccc(OCCCO)cc3)=N[C@]2(Cc2ccccc2)C1=O	2.33	1.19	0.319	0.924	1.32	1.02	-0.411	0.838	0.765	-0.976 (inactive)

Reference: PubChem BioAssay
